# Experimental data: PubChem BioAssay (Tox21)
# Inconclusive results are not listed. Entries that show only a call come without a potency. A structure can be active in one record and inactive in another. Calls of active or inactive are those of the source. The call rests on the fitted dose curve; in most records, active means well fitted curve in the direction sought with a large enough effect in the repeat runs; inconclusive means weak or mixed curves; inactive means no such curve, though single readings can be large; an effect the other way counts as inactive or inconclusive.
# How the values were obtained:
# [1] = A CellTox Green Cytotoxicity Assay to monitor cytotoxicity in HEK293 cells - 40 hour (AID 1224871); further: nearly all actives have a fitted effect of over 45% in size; further: potency means the concentration at half of the fitted maximal effect
# Method in brief: (§1)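 Fluorescence intensity, read at 0, 8, 16, 24, 32 and 40 h of compound treatment, reflected dye binding to DNA of dead HEK293 cells; compounds (23 nL, DMSO) were added 5 h after plating cells with reagent.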
# [2] = qHTS RealTime-Glo MT Cell Viability Assay in HEK293 cells - 16 hour (AID 1224872); further: nearly all actives have a fitted effect of over 50% in size; further: potency means the concentration at half of the fitted maximal effect
# Method in brief: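 Cells + reagent dispensed (600 cells/well, HEK293) → 5 h at 37 C/5% CO2 → 23 nL compound in DMSO pinned → 40 h at 37 C → luminescence read at 0, 8, 16, 24, 32, 40 h.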
# [3] = qHTS RealTime-Glo MT Cell Viability Assay in HepG2 cells - 8 hour (AID 1224873); further: nearly all actives have a fitted effect of over 55% in size; further: potency means the concentration at half of the fitted maximal effect
# Method in brief: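 HepG2 cells mixed with RealTime-Glo MT reagents (NanoLuc plus cell-permeant prosubstrate) were seeded at 600 cells/well, incubated 5 h at 37 C/5% CO2, then pinned with compounds in DMSO; nonlytic luminescence tracked viability during 40 h treatment.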
# [4] = qHTS RealTime-Glo MT Cell Viability Assay in HEK293 cells - 40 hour (AID 1224874); settings: RealTime-Glo luminescence; max response: stronger effect = lower value; further: nearly all actives have a fitted effect of over 50% in size; further: potency means the concentration at half of the fitted maximal effect
# Method in brief: (§2)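 Viable HEK293 cells reduce a cell-permeant prosubstrate; the product diffuses out and is consumed by NanoLuc in the medium to give light. Compounds went in after a 5 h incubation and plates were read over the treatment course.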
# [5] = A CellTox Green Cytotoxicity Assay to monitor cytotoxicity in HEK293 cells - 24 hour (AID 1224875); further: nearly all actives have a fitted effect of over 45% in size; further: potency means the concentration at half of the fitted maximal effect
# Method in brief: as §1
# [6] = qHTS RealTime-Glo MT Cell Viability Assay in HepG2 cells - 32 hour (AID 1224877); further: nearly all actives have a fitted effect of over 55% in size; further: potency means the concentration at half of the fitted maximal effect
# Method in brief: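 Real-time, nonlytic viability: 600 HepG2 cells/well mixed with NanoLuc enzyme plus prosubstrate; 5 h settle, compound (DMSO) added by pintool; luminescence monitored over 40 h at 37 C.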
# [7] = A CellTox Green Cytotoxicity Assay to monitor cytotoxicity in HepG2 cells - 24 hour (AID 1224878); further: nearly all actives have a fitted effect of over 45% in size; further: potency means the concentration at half of the fitted maximal effect
# Method in brief: (§3)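 Using 1536-well format, dye-containing HepG2 suspension was seeded, allowed 5 h at 37 C/5% CO2, dosed by pintool with compounds, positive and negative controls, and imaged for fluorescence across 40 h.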
# [8] = A CellTox Green Cytotoxicity Assay to monitor cytotoxicity in HepG2 cells - 40 hour (AID 1224879); further: nearly all actives have a fitted effect of over 40% in size; further: potency means the concentration at half of the fitted maximal effect
# Method in brief: as §3
# [9] = qHTS RealTime-Glo MT Cell Viability Assay in HEK293 cells - 0 hour (AID 1224880); further: top concentration of the series differs between compounds; nearly all actives have a fitted effect of over 45% in size
# Method in brief: as §2
# [10] = A CellTox Green Cytotoxicity Assay to monitor cytotoxicity in HepG2 cells - 16 hour (AID 1224876); further: nearly all actives have a fitted effect of over 45% in size; further: potency means the concentration at half of the fitted maximal effect
# Method in brief: as §3
Structure (SMILES),Potency [1],Potency [2],Potency [3],max response [4],Potency [5],Potency [6],Potency [7],Potency [8],Potency [9],Potency [10],Potency [4]
O=C(N[C@H]1N=C(c2ccccc2F)c2cccc3c2N(CC3)C1=O)c1cc2ccccc2[nH]1,inactive,inactive,inactive,-4.67% (inactive),inactive,inactive,inactive,inactive,inactive,,
Cc1cccc(Cc2cnc[nH]2)c1C,inactive,inactive,inactive,-0.68% (inactive),inactive,inactive,,,inactive,,
Nc1ccc(Cl)cc1C(=O)c1ccccc1F,inactive,inactive,inactive,-9.35% (inactive),inactive,inactive,,,inactive,,
COP(=O)(OC)Oc1ccc([N+](=O)[O-])cc1,inactive,inactive,inactive,,inactive,inactive,inactive,inactive,,inactive,
Cc1ccc([N+](=O)[O-])[c]2c1[O][Hg]2,0.674 µM (active),3.38 µM (active),2.13 µM (active),,1.51 µM (active),2.39 µM (active),2.68 µM (active),1.9 µM (active),,3.01 µM (active),
O=[N+]([O-])c1ccc(CCl)cc1,inactive,inactive,inactive,,inactive,inactive,inactive,inactive,,inactive,
Nc1c(Cl)c(Cl)c(Cl)c(Cl)c1Cl,inactive,inactive,inactive,-2.22% (inactive),inactive,inactive,,,inactive,,
CCC(C)c1cccc(C(C)CC)c1O (stereo not drawn),27.5 µM (active),inactive,inactive,-7.36% (inactive),38.9 µM (active),inactive,,19.5 µM (active),inactive,17.4 µM (active),
CCOP(=O)(OCC)Oc1nc(Cl)c(Cl)cc1Cl,inactive,inactive,inactive,,inactive,inactive,inactive,inactive,,inactive,
CCN(CC)CCc1c[nH]c2ccccc12,inactive,inactive,inactive,,inactive,inactive,inactive,inactive,,inactive,
Nc1nc(N)nc(Cl)n1,inactive,inactive,inactive,1.73% (inactive),inactive,inactive,,inactive,inactive,inactive,
COc1ccc(Cc2nccc3cc(OC)c(OC)cc23)cc1OC,inactive,4.77 µM (active),10.7 µM (active),,inactive,,inactive,,,inactive,5.35 µM (active)
O=[N+]([O-])c1cc(C(F)(F)F)c(Cl)c([N+](=O)[O-])c1Nc1ncc(C(F)(F)F)cc1Cl,24.5 µM (active),2.75 µM (active),24.5 µM (active),,38.9 µM (active),17.4 µM (active),12.3 µM (active),3.89 µM (active),inactive,43.6 µM (active),
COc1nc(C)nc(NC(=O)NS(=O)(=O)c2ccccc2Cl)n1,inactive,inactive,inactive,1.45% (inactive),inactive,inactive,,inactive,inactive,inactive,
CCN(CC)CCN1C(=O)CN=C(c2ccccc2F)c2cc(Cl)ccc21,inactive,inactive,inactive,-8.22% (inactive),inactive,inactive,,inactive,inactive,inactive,
COC(=O)c1ccccc1S(=O)(=O)NC(=O)Nc1nc(C)nc(OC)n1,inactive,inactive,inactive,,inactive,inactive,inactive,inactive,inactive,inactive,
C[C@]12C/C(=C/O)C(=O)C[C@@H]1CC[C@@H]1[C@@H]2CC[C@@]2(C)[C@H]1CC[C@]2(C)O,49.4 µM (active) and inactive,inactive,inactive,-17.5% (inactive),,inactive,inactive,,,inactive,
ClSC(Cl)(Cl)Cl,inactive,inactive,inactive,0.633% (inactive),inactive,inactive,,inactive,inactive,inactive,
CCCCN(CCCC)C(=S)S,inactive,inactive,inactive,-4.16% (inactive),inactive,inactive,,,inactive,inactive,
CN,inactive,inactive,inactive,,inactive,inactive,inactive,inactive,inactive,inactive,
CC#C[C@]1(O)CC[C@H]2[C@@H]3C[C@H](C)C4=CC(=O)CC[C@]4(C)[C@H]3CC[C@@]21C,inactive,inactive,inactive,,inactive,inactive,inactive,,,inactive,
CNC(=O)O/N=C(\C)C(C)S(C)(=O)=O (stereo not drawn),inactive,inactive,inactive,1.59% (inactive),inactive,inactive,,,inactive,inactive,
CC(C)C(Br)C(=O)NC(N)=O (stereo not drawn),inactive,inactive,inactive,,inactive,inactive,inactive,inactive,inactive,inactive,
